Assay outcomes (PubChem)
CYP2C9 act: human CYP2C9 activators, primary screen, biochemical, luminescence; recombinant CYP2C9, luciferin-H conversion; hits give high values; factor 1 = untreated enzyme, 0 = blocked; AID 1024, 2008; 1.4% of 96,000 active; Cytochrome P450 2C9 (Homo sapiens), P11712; activation factor at 5 µM;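 active means activation factor of 2 or more for CYP2C9 at a 5 µM dose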;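 further: 0 = sulfaphenazole-blocked wells and 1 = vehicle-only wells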
CYP2C19 act: human CYP2C19 activators, primary screen, biochemical, luminescence; Cytochrome P450 2C19 (Homo sapiens), P33261; recombinant CYP2C19, luciferin-H EGE luminescence; hits give high values; 0 = fully inhibited enzyme, 1 = untreated enzyme; activation factor at 5 µM; 96,000 tested, under 10 active; AID 1025, 2008;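 active means activation factor of at least 2 at 5 µM in the primary screen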;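 further: 0 = wells with 2.5 mM tranylcypromine and 1 = vehicle-only wells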
Target sequence (P33261 whole entry, looked up): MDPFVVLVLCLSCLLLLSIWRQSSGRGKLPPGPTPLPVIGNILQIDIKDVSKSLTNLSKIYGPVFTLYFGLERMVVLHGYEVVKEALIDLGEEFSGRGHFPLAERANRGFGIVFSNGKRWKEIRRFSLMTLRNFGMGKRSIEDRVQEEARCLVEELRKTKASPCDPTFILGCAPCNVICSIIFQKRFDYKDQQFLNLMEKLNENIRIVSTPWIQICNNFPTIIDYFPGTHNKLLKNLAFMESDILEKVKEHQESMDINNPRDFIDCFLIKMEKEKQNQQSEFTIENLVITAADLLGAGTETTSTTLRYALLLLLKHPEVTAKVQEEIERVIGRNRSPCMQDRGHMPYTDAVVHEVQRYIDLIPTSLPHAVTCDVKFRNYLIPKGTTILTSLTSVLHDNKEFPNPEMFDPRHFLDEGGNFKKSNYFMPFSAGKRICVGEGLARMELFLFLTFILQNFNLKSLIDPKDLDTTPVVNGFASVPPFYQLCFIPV
MRP1 act: H69AR viability gain despite doxorubicin, primary screen, MRP-1 activator project, H69AR cells, CellTiter-Glo. viability rescue. viability increase, % at 10 µM. 0.61% of 140,000 active;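 active means viability gain under doxorubicin at or above a set limit, the compound median plus 3 SD, cut at about 4.7% in these data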;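 further: MRP-1 overexpressing cells given doxorubicin 25 µM after compound pretreatment; 18-22 h compound pretreatment then 72 h with doxorubicin before readout; 0% = doxorubicin-only wells and 100% = vehicle-treated cells without doxorubicin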
MRP resist rev: reversal of MRP1-mediated doxorubicin resistance, primary screen, H69AR cells, doxorubicin co-treatment; 0.04% of 85,000 active; differential viability (reversal), % at 10 µM; H69AR cells + 2 uM doxorubicin, CellTiter-Glo, 72 h; AID 602, 2007;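 active means viability drop by adding the cancer drug above about 55%, with treated viability meeting a 40% cutoff, limit read from the data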;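 further: viability without doxorubicin minus viability with 2 µM doxorubicin for each compound; larger differential means the compound sensitizes cells more to doxorubicin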
CYP2C19 inh: blockers of cytochrome P450 2C19 activity – biochemical, luminescence, ADME assay, primary screen; P33261; 21% of 96,000 active; CYP2C19 Supersomes, luciferin-H EGE luminescence, 30 min; AID 778, 2007; inhibition, % at 5 µM;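 active means CYP2C19 inhibition above a set limit at 5 µM in the primary screen, cut at about 50% in these data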;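 further: plate controls were negative control wells for no effect and 2.5 mM tranylcypromine positive control for full effect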
CYP2C9 inhib: blockers of cytochrome P450 2C9 activity – biochemical, luminescence, ADME assay, primary screen. P11712. CYP2C9 Supersomes, luciferin-H conversion. inhibition, % at 5 µM. 20% of 96,000 active;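 active means blocking of liver enzyme CYP2C9 beyond about 50% at 5 µM, limit read from the data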
Starred values were filed as active, the others as inactive; · = no result shown. An excerpt weighted towards active compounds, which were near 21% of everything screened.

SMILES	CYP2C9 act	CYP2C19 act	MRP1 act	MRP resist rev	CYP2C19 inh	CYP2C9 inhib
COc1ccc(S(=O)(=O)Nc2ccc(Cl)cn2)c(C)c1C	0.5	0.6	-3.0	-18.1	38.6	53.3*
O=C(Nc1ccccc1C(=O)NCc1cccnc1)c1ccco1	0.5	0.2	-0.9	-17.1	78.3*	53.6*
CC(C)NC(=O)COc1ccc(Cl)cc1Cl	0.9	0.5	1.7	27.9	46.3	9.6
O=C1C2CC=CCC2C(=O)N1Cc1ccccc1Cl (stereo not given)	·	·	-0.8	·	·	·
Cc1nn(-c2ccccc2)c2c1C1(C(=O)N3c4c(cccc41)C(C)CC3(C)C)C(C#N)=C(N)O2 (stereo not given)	0	0.2	-4.1	-16.1	75.8*	97.1*
CCOC(=O)N1CCN(C(=O)c2ccc3c(=O)n(CCc4ccccc4)c(=S)[nH]c3c2)CC1	0.3	0.3	-4.5	0.2	71.8*	71.1*
Cc1nn(Cc2ccc(C(=O)NC3CCCCC3)o2)c(C)c1Br	0.5	0.2	-1.1	17.8	75.6*	50.1*
Cc1nc2cc(N3CCCCC3)c(NC(=O)c3ccncc3)cc2c(=O)n1Cc1ccccc1	0.2	0.6	-5.4	·	35.8	80.7*
O=C(CN(C(=O)CSc1nc2ccccc2o1)c1ccccc1F)NC1CCCCC1	·	·	-0.1	·	·	·
CC1CCCC(C)N1C(=O)CSc1nnc(COc2ccccc2)n1-c1ccccc1 (stereo not given)	0.6	0.4	-1.4	11.4	64.8*	41.7
O=C(c1ccccc1)c1cc([N+](=O)[O-])ccc1N1CCOCC1	·	·	-4.9	·	·	·
Cc1noc(C)c1S(=O)(=O)Nc1ccc(C(=O)N2CCCCC2)cc1	0.5	0.8	-1.0	-6.3	23.1	52.0*
COc1ccc(CNC(=O)c2c(N)n(CCCN3CCOCC3)c3nc4ccccc4nc23)cc1	0.9	0.3	-5.5	-0.3	74.9*	12.7
COCCn1nnnc1SCC(=O)c1ccc(F)cc1	·	·	-2.3	12.1	·	·
COc1ccc(S(=O)(=O)N2CCN(c3ccccc3OC)CC2)cc1OC	0.9	0.2	-3.0	7.3	80.0*	6.0
O=C(COC(=O)C1CCC1)NCc1ccccc1Cl	0.7	0.1	0.3	10.3	87.9*	29.7
C(=C\CSc1nnnn1-c1ccccc1)/CSc1nnnn1-c1ccccc1	0.8	0.9	-3.2	·	5.8	20.1
COc1cccc(C(=O)Nc2ncc3c(n2)CC(C)(C)CC3=O)c1	0.9	1	-1.3	-25.4	3.3	8.1
Cc1ccc(N(C(C)C(=O)Nc2ccc(S(=O)(=O)N3CCOCC3)cc2)S(C)(=O)=O)cc1 (stereo not given)	0.7	0.9	-3.0	11.3	7.8	27.3
Cn1c(N)c(C(=O)COC(=O)CNS(=O)(=O)c2cccc(Cl)c2)c(=O)n(C)c1=O	·	·	-0.7	·	·	·
COc1ccccc1CC1(C)NC(=O)N(CC(=O)N2CC(C)OC(C)C2)C1=O (stereo not given)	1.1	0.4	-4.4	3.3	56.7*	-14.4
CC(Oc1ccc(NC(=O)c2ccco2)cc1)C(=O)N1c2ccccc2CC1C (stereo not given)	0.5	0.7	-1.0	2.0	32.9	50.6*
O=S(=O)(Cc1ccccc1)c1cnc2ccccc2n1	2.5*	0.1	-5.3	-2.4	89.3*	-148.9
CSc1nnc2c(n1)OC(C1CC=C(C)CC1)Nc1ccccc1-2 (stereo not given)	1.3	1.1	·	-1.7	-9.4	-25.6
Cc1cccc2cc(COC(=O)c3ccccn3)c(=O)[nH]c12	1	1	-0.3	-11.8	0.1	0.9
SMILES	CYP2C9 act	CYP2C19 act	MRP1 act	MRP resist rev	CYP2C19 inh	CYP2C9 inhib
O=C(CCc1ccc(S(=O)(=O)NCc2ccccc2)cc1)NCc1ccco1	·	·	-2.1	·	·	·
CCCCn1nc2cc(C(=O)N(CC)c3ccc(OC)cc3)ccc2c1OCC	0.3	0.5	-0.4	·	51.9*	74.9*
CCOC(=O)N1CCN(S(=O)(=O)c2cc(OCC)ccc2OCC)CC1	0.4	0.4	-3.5	-40.1	58.8*	55.4*
Cc1sc(NC(=O)c2ccco2)c(C(c2cccnc2)N2CCN(c3ccc(F)cc3)CC2)c1C (stereo not given)	0	0	-4.5	-32.9	95.1*	99.0*
N#C/C(=C\c1cn[nH]c1-c1ccc(Cl)cc1)C(=O)NCc1ccccc1	0.1	0.1	-0.3	·	88.1*	87.5*
O=C(Nc1cc(C(F)(F)F)ccc1N1CCOCC1)c1cccc(F)c1	1	0.2	-0.8	12.9	82.9*	4.1
CCCCS(=O)(=O)/C=C\C=C/S(=O)(=O)CCCC	0.9	0.9	-2.6	-0.6	14.2	9.7
CCOC(=O)N1CCN(C(=O)C(C)n2nc(C)n3c(cc4sccc43)c2=O)CC1 (stereo not given)	1	1	-0.8	-8.4	-0.2	-2.0
O=C(NCc1ccco1)c1ccccc1NS(=O)(=O)c1ccc2c(c1)OCCO2	1.6	0.4	-3.5	-1.3	56.2*	-60.9
COC(=O)C1=C(C)N(C2CCCC2)C(=O)C1(NC(C)=O)C(F)(F)F (stereo not given)	1.2	1.2	-0.4	10.1	-18.6	-16.6
CCOC(=O)c1nnc(-c2ccc(C)cc2)nc1Sc1cccc(Cl)c1	1	1	-0.1	-10.7	0.9	1.6
COc1ccc(/C=C/C(=O)OC(C)CN2CCOCC2)cc1 (stereo not given)	0.9	1	-3.1	·	-4.1	13.7
C=CCSc1nnc(NC(=O)CSc2nc3ccccc3o2)s1	0.2	0.4	-2.7	2.3	58.8*	82.3*
CC1CC(C)CN(c2nc3c(c(=O)n(C)c(=O)n3C)n2C)C1 (stereo not given)	1	1	-0.3	8.8	1.6	-0.6
COc1ccc(NC(=S)N(CCc2nc3cc(C)c(C)cc3[nH]2)Cc2cccnc2)cc1	0.6	0.8	-2.9	·	23.6	44.9
CCC/C(=N\NC(=O)c1csc(C)c1C)c1cccs1	1.2	0.3	-4.2	·	67.2*	-19.0
COc1ccc(C(=O)O/N=C(/C)c2cccs2)cc1	0.1	0.5	0.8	·	47.7	91.4*
O=C1Nc2ccc(Br)cc2C1(O)Cc1ccncc1 (stereo not given)	0.2	0.4	-0.8	12.7	55.5*	83.3*
Cc1ccc(Cn2nnc3c(=O)[nH]c(C4CCN(S(=O)(=O)c5ccccc5)CC4)nc32)cc1	0.2	0.7	-2.9	·	31.2	78.7*
Cc1cccc(NC(=O)CSc2nnnn2C)n1	1.2	1.1	-3.3	-3.0	-11.1	-17.7
CCOC(=O)N1CCN(S(=O)(=O)c2ccc(C)c(C)c2)CC1	1.6	0.6	-0.4	17.2	40.7	-63.1
N#CC1=C(N)OC2=C(C(=O)CCC2)C1C1C=CCCC1 (stereo not given)	0.3	0.2	-2.4	·	83.6*	73.1*
CCOC(=O)c1ccc(NC(=O)CCc2nc(-c3ccccc3)no2)cc1	0.5	0.9	0.7	14.2	5.9	50.3*
